Results filed as inconclusive are left out. Where a call stands in place of a potency, no number is given. The source made the active and inactive calls. Unless noted, the call rests on the fitted dose curve; in most records, active means well fitted curve in the direction sought with a large enough effect in the repeat runs; inconclusive means weak or mixed curves; inactive means no such curve, though single readings can be large; an effect the other way counts as inactive or inconclusive.
Columns and labels:
[1] = target: Calcium and integrin-binding protein 1 (Homo sapiens) (UniProt Q99828); assay: Primary qHTS for Identification of Calcium Integrin Binding Protein 1 (CIB1) Competitor (AID 1508620; active means well fitted curve in the direction sought with a large enough effect; an effect the other way counts as inactive or inconclusive;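 further: GST tagged CIB1 binding a fluorescein labelled alphaIIb integrin peptide tracer; top concentration of the series differs between compounds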); details: CIB1-GST / FITC-alphaIIb peptide fluorescence polarization; series mostly up to 114 µM
Method in brief: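 Fluorescence polarization competition: CIB1-GST (1 uM final) preincubated with compound 15 min at room temperature, then FITC-labeled alphaIIb peptide (100 nM final) added for another 15 min. Polarization read at Ex 480/Em 540.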

[2] = target: Cytochrome P450 2D6 (Homo sapiens) (UniProt P10635); assay: Cytochrome P450 family 2 subfamily D member 6 (CYP2D6) small molecule antagonists: luciferase biochemical (cell-free) qHTS assay (AID 1645840); details: P450-Glo CYP2D6 enzyme, luciferin luminescence, 1 h; series mostly up to 57.4 µM; further: nearly all actives have a fitted effect of over 55% in size; further: potency means the concentration at half of the fitted maximal effect
Method in brief: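 P450-Glo luminescent screen: recombinant CYP2D6 enzyme–proluciferin substrate mix preincubated with compound 10 min at room temperature, then NADPH regeneration added for 1 h at room temperature. Detection reagent added for 20 min; luciferin light read as relative luminescence units.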

[3] = target: Cytochrome P450 2C9 (Homo sapiens) (UniProt P11712); assay: Cytochrome P450 family 2 subfamily C member 9 (CYP2C9) small molecule antagonists: luciferase biochemical (cell-free) qHTS assay (AID 1645842); details: P450-Glo CYP2C9 enzyme assay, luciferin luminescence; series mostly up to 57.4 µM; further: nearly all actives have a fitted effect of over 55% in size; further: potency means the concentration at half of the fitted maximal effect
Method in brief: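 Luminescence, after 20 min with luciferin detection reagent, reflected CYP2C9 turnover during a 1 h NADPH-driven reaction at 37C. Enzyme-substrate mix contained 0.4% bovine serum albumin and was preincubated with compound 10 min at room temperature.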

[4] = target: N-terminal Xaa-Pro-Lys N-methyltransferase 1 (Homo sapiens) (UniProt Q9BV86); assay: Confirmatory qHTS for Inhibitors of N-terminal methyltransferase 1 (NTMT1): MTaseGlo Assay (AID 1645874; active means well fitted curve in the direction sought with a large enough effect; an effect the other way counts as inactive or inconclusive; further: nearly all actives have a fitted effect of over 65% in size; further: potency means the concentration at half of the fitted maximal effect); details: NTMT1 enzyme, MTase-Glo SAH luminescence; series mostly up to 100 µM
Method in brief: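 Luminescent MTase-Glo read-out of SAH. 125 nM NTMT1, 100 uM SAM, 1 uM SPKRIA substrate, 30 min RT reaction after 15 min compound preincubation. Normalized to no-enzyme and DMSO controls; Hill fit.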

[5] = Primary qHTS for inhibitors of nuclear receptor binding SET domain protein 2 (NSD2) in an isogenic RCH-ACV NSD2 p.E1099K mutant (9B) (AID 1645876; active means well fitted curve in the direction sought with a large enough effect; an effect the other way counts as inactive or inconclusive; further: nearly all actives have a fitted effect of over 70% in size; further: potency means the concentration at half of the fitted maximal effect); details: RCH-ACV (leukaemia line) NSD2 E1099K (9B) viability, CellTiter-Glo, 72 h; series mostly up to 44.9 µM

Chain of Cytochrome P450 2D6 (Homo sapiens) (P10635 whole entry, looked up): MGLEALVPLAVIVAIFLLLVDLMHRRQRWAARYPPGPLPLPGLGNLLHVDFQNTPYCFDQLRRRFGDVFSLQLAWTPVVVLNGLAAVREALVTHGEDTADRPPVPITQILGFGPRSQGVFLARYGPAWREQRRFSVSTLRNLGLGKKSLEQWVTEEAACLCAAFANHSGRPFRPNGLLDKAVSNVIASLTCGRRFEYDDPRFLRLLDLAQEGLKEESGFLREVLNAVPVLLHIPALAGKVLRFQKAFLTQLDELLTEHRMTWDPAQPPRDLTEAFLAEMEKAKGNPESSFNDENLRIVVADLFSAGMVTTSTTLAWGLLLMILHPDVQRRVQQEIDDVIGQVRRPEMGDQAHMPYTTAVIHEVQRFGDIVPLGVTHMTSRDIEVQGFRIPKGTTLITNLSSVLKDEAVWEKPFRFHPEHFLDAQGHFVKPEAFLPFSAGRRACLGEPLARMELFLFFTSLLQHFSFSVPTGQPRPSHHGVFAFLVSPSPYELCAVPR
Chain of Calcium and integrin-binding protein 1 (Homo sapiens) (Q99828 whole entry, looked up): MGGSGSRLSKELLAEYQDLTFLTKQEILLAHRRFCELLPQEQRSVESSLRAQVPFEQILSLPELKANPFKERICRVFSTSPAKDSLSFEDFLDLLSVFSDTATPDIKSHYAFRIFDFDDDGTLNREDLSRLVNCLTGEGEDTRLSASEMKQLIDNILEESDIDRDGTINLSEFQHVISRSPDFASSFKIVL
Chain of Cytochrome P450 2C9 (Homo sapiens) (P11712 whole entry, looked up): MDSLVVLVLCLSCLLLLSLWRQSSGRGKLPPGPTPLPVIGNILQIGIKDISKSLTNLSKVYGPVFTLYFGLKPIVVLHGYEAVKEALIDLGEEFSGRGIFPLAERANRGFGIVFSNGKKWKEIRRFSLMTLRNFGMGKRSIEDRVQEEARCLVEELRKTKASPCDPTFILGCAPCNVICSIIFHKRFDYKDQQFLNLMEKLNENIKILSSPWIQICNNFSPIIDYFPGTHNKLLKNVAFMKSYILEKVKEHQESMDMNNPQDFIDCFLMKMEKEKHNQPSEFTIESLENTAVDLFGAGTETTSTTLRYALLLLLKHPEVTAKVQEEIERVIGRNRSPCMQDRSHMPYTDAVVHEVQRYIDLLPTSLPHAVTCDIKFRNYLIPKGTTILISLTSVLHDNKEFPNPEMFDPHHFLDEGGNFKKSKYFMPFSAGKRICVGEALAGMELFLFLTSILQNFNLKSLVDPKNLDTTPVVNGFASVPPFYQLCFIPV
Chain of N-terminal Xaa-Pro-Lys N-methyltransferase 1 (Homo sapiens) (Q9BV86 whole entry, looked up): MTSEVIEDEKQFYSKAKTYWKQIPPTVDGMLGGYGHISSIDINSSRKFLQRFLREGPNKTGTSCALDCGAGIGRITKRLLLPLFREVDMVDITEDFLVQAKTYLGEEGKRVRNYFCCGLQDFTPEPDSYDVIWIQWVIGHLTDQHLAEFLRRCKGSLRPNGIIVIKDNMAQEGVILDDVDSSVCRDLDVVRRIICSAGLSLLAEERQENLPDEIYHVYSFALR

| Compound | Potency [1] | Potency [2] | Potency [3] | Potency [4] | Potency [5] |
| --- | --- | --- | --- | --- | --- |
| Cc1ccc(S(=O)(=O)n2ccc(-c3c(-c4ccc(Cl)cc4)noc3C)n2)cc1 | inactive | inactive | 5.35 µM (active) |  |  |
| C[C@H]1Oc2cc(cnc2N)-c2c(nn(C)c2C#N)CN(C)C(=O)c2ccc(F)cc21 | inactive | inactive | 6.01 µM (active) |  |  |
| Oc1ccc2nc(CN3CCC(Cc4ccccc4F)CC3)[nH]c2c1 | inactive | 0.0379 µM (active) | 10.7 µM (active) |  |  |
| Cc1noc(-c2ccc(-c3ccc(CC(=O)O)cc3)cc2)c1NC(=O)O[C@H](C)c1ccccc1 | inactive | inactive | 13.5 µM (active) |  |  |
| CNC(=O)c1cc(Oc2ccc3nc(N[C@@H]4CCCC[C@H]4O)sc3c2)ccn1 | inactive | 16.9 µM (active) | 8.49 µM (active) |  |  |
| Cc1ccc(-c2c(C(=O)CF)n(CCCO)c3ncnc(N)c23)cc1 | inactive | inactive | 21.3 µM (active) |  |  |
| Cc1ccc(-c2ccc3ncc4c(c3n2)n(C2CCN(C(=O)[C@H](C)O)CC2)c(=O)n4C)cn1 | inactive | inactive | 10.7 µM (active) | 39.8 µM (active) | 0.0742 µM (active) |
| Cc1oc2ccccc2c1CNC(=O)NCc1cccs1 | inactive | 1.9 µM (active) | inactive |  | inactive |
| C=C(F)c1sc(CNCCCNc2cc(=O)c3ccccc3[nH]2)c(C)c1Br | inactive | 1.07 µM (active) | 2.13 µM (active) |  |  |
| CC(C)c1cccc2c(-c3ccccc3)cc(-c3ccc(-c4ccc(C(=O)O)cc4)[nH]3)nc12 | inactive | inactive | 7.56 µM (active) |  |  |
| c1ccc(-c2ncc(CN3CCN(c4ncccn4)CC3)[nH]2)cc1 | inactive | 0.952 µM (active) | 2.13 µM (active) |  | inactive |
| COc1cc(O)c([C@@H](CC(=O)N2CC(C)CC(C)C2)c2ccc3c(c2)OCO3)c(OC)c1 (stereo partly drawn) | inactive | 19 µM (active) | 1.34 µM (active) |  |  |
| CC(C)(C(=O)NCC(F)(F)C(F)(F)F)C(=O)NC1C(=O)Nc2ccccc2-c2ccccc21 (stereo not drawn) | inactive | 10.7 µM (active) | 9.52 µM (active) |  |  |
| CNS(=O)(=O)CC1CCC(N(C)c2ncnc3[nH]ccc23)CC1 (stereo not drawn) | inactive | inactive | inactive |  |  |
| Cc1cc(C)c2c(N)c(C(=O)NCc3ccc(Cl)cc3)sc2n1 | inactive | 13.5 µM (active) | 1.9 µM (active) | inactive |  |
| CNC(=S)NS(=O)(=O)c1cc(CCNC(=O)c2cc(Cl)ccc2OC)ccc1OC | inactive | inactive | 6.74 µM (active) |  | inactive |
| COc1cc(Nc2nc3ccccc3nc2NS(=O)(=O)c2ccc(NC(=O)c3ccc(OC)c(C)c3)cc2)cc(OC)c1 | inactive | inactive | 3.79 µM (active) |  |  |
| Cc1ccccc1-n1c([C@H](C)Nc2nc(N)nc3nc[nH]c23)nc2cccc(C)c2c1=O | inactive | 16.9 µM (active) | 1.34 µM (active) |  | 0.0649 µM (active) |
| CS(=O)(=O)c1ccc([C@H](CC2CCCC2)C(=O)Nc2nccs2)cc1 | inactive | 10.7 µM (active) | 6.01 µM (active) |  |  |
| COc1ccc(CC2NCCc3c2[nH]c2ccc(C)cc32)cc1OC (stereo not drawn) | inactive | 0.239 µM (active) | 10.7 µM (active) |  |  |
| Cn1nc(C(C)(C)C)cc1C(=O)NC(Cc1cccc(Cl)c1)C(=O)NCC#N (stereo not drawn) | inactive | 15.1 µM (active) | 15.1 µM (active) |  |  |
| CC[C@@](C)(Nc1ccnc(-c2c[nH]c3ncccc23)n1)C(=O)NCC(F)(F)F | inactive | 16.9 µM (active) | 21.3 µM (active) |  |  |
| Cn1ncnc1COc1nn2c(-c3cc(F)ccc3F)nnc2cc1C(C)(C)C | inactive | inactive | 9.52 µM (active) |  |  |
| O=C(NCc1cccc(O)c1)Nc1nc(-c2ccncc2)cs1 | inactive | 0.849 µM (active) | 0.301 µM (active) |  | 9.34 µM (active) |
| CS(=O)(=O)N(CC(=O)NCC1CC1)c1cc(C(F)(F)F)ccc1Cl | inactive | inactive | 3.38 µM (active) |  | inactive |
| CCCN1CCC(c2cccc(S(C)(=O)=O)c2)CC1 | inactive | 8.49 µM (active) | inactive |  | inactive |
